In the library only some 1.4% were active in any assay of this set; here they are far more common.
Giardia FBPA inh-1: blocks Giardia fructose-bisphosphate aldolase activity; hit rate 0.71% among 290,000; A8B2U2; AID 2451; Potency, µM (doses to about 59.6 µM), inactives show top-dose activity, negative = inhibition, most hits filed as inhibitors; purified Giardia FBPA; further: on the % scale 0 is the no-effect control and ±100 the full control effect; nearly all actives have a fitted effect of over 55% in size
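Giardia FBPA (40 nM reagent) was preincubated 10 min at RT with compound (up to 57.5 uM final), then substrate plus GAPDH/TPI/NAD/arsenate coupling system with diaphorase/resazurin was added; resorufin fluorescence (525/598 nm) was read after 20 min.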
AmpC no deterg: blocks E. coli AmpC beta-lactamase in detergent-free assay; P00811; AmpC nitrocefin hydrolysis, absorbance 480 nm, 0.0001% Triton; Potency, µM (series often up to 57.1 µM), for inactives: at the top dose activity change, negative = inhibition, usual class: inhibitors; hit rate 0.52% among 330,000;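 further: plate controls were no compound for no effect and no enzyme for full effect; nearly all actives have a fitted effect of over 20% in size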
Target sequence (P00811 whole entry, looked up): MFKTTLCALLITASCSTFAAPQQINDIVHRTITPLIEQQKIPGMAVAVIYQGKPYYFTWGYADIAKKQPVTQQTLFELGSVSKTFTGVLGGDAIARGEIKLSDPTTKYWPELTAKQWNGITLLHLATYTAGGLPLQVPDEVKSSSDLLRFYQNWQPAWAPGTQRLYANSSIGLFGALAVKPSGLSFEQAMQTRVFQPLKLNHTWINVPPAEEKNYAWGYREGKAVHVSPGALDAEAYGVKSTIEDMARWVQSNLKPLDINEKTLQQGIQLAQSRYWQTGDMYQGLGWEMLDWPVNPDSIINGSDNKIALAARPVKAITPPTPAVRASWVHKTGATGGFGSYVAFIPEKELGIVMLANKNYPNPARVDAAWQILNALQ
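AmpC (5.3 nM in the dispensed reagent) in 20 mM phosphate pH 7.0 with 0.01% (detergent screen) or 0.0001% Triton X-100 was preincubated with compounds for 15 min at room temperature. Nitrocefin was then added from an 800 uM solution, and hydrolysis was followed at 480 nm.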
SARS PLpro yeast: blocks SARS-CoV papain-like protease in a yeast assay. S. cerevisiae expressing SARS-CoV PLpro, growth rescue. hit rate 0.19% among 330,000. Potency, µM (highest dose often 32.9 µM), for inactives: at the highest dose activity, positive = growth rescue, actives largely listed as activators; calls by dose curve; further: 0% is about no effect; nearly all actives have a fitted effect of over 55% in size
NS1 inh: influenza NS1 inhibition. Potency, µM (highest dose often 46.1 µM), for inactives: at the highest dose activity, positive = more growth. hit rate 0.4% among 270,000; calls by dose curve; further: actives are rising curves; nearly all actives have a fitted effect of over 50% in size
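OD600 was taken as the measure of yeast growth restored by compound in an NS1-expressing S. cerevisiae strain. Cells had been washed out of glucose medium and diluted 1:100 into galactose -URA medium, pH 6.0.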
AmpC detergent: inhibitors of E. coli AmpC beta-lactamase with detergent | P00811 | AmpC hydrolysis of nitrocefin, absorbance 480 nm, 0.01% Triton | Potency, µM (highest dose often 114 µM), inactives show at the highest dose activity change, negative = inhibition, actives largely listed as inhibitors | hit rate 0.041% among 370,000;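 further: 0% = no-compound wells and -100% = no-enzyme wells; nearly all actives have a fitted effect of over 25% in size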
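AmpC (5.3 nM in the dispensed reagent) in 20 mM phosphate pH 7.0 with 0.01% (detergent screen) or 0.0001% Triton X-100 was preincubated with compounds for 15 min at room temperature. Nitrocefin was then added from an 800 uM solution, and hydrolysis was followed at 480 nm.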
Giardia growth: Giardia lamblia growth inhibition; hit rate 5% among 1,500; AID 2785; shares compounds with Giardia FBPA inh-1; Giardia lamblia trophozoite growth inhibition; Potency, µM (top dose mostly 57.5 µM), for inactives: at the top dose activity change, negative = inhibition, most hits filed as inhibitors;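 further: trophozoites exposed to compound for 48 h at 37 °C; on the % scale 0 is the no-effect control and ±100 the full control effect; nearly all actives have a fitted effect of over 70% in size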
Mammal cell tox: toxic to mammalian cells in Giardia aldolase counter-screen. Potency, µM (top dose mostly 57.5 µM), inactives show top-dose viability change, negative = toxicity, hits mostly inhibitors. mammalian cell viability counter-screen, qHTS. shares compounds with Giardia FBPA inh-1. hit rate 4% among 1,500;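 further: Chinese hamster ovary cells used as mammalian cytotoxicity surrogate; viability measured as cellular ATP by luminescence; compound exposure lasted 48 h before reading; on the % scale 0 is the no-effect control and ±100 the full control effect; nearly all actives have a fitted effect of over 60% in size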
Giardia FBPA inh-2: confirmation of Giardia fructose-bisphosphate aldolase inhibitors. Potency, µM (top dose mostly 57.5 µM), inactives show top-dose activity change, negative = inhibition, most hits filed as inhibitors. AID 2787. purified Giardia aldolase enzyme activity, qHTS. hit rate 5% among 1,500. shares compounds with Giardia FBPA inh-1; further: on the % scale 0 is the no-effect control and ±100 the full control effect; nearly all actives have a fitted effect of over 45% in size
Rabbit FBPA inh: blocks rabbit muscle aldolase in Giardia aldolase selectivity test. hit rate 4% among 1,500. shares compounds with Giardia FBPA inh-1. Potency, µM (titrated, usually from 57.5 µM), inactives show at the top dose activity, negative = inhibition, actives largely listed as inhibitors. AID 2794. Rabbit muscle FBPA enzyme inhibition, selectivity counter-screen; further: on the % scale 0 is the no-effect control and ±100 the full control effect; nearly all actives have a fitted effect of over 60% in size
GAPDH coupling: counter-screen for Giardia aldolase inhibitors: GAPDH coupling enzyme. hit rate 6% among 1,500. Potency, µM (top dose mostly 57.5 µM), without a hit: at the top dose activity change, negative = inhibition, actives largely listed as inhibitors. shares compounds with Giardia FBPA inh-1. GAPDH coupling enzyme counterscreen, biochemical, qHTS; further: on the % scale 0 is the no-effect control and ±100 the full control effect; nearly all actives have a fitted effect of over 55% in size
The depositor's hits bear a star; ? = inconclusive; . = no result shown; [ ] = another dose, or the depositor's remark. Unless noted, the call rests on the fitted dose curve; in most records, active means well fitted curve in the direction sought with a large enough effect; inconclusive means small, poorly fitted or top-dose-only effect, or another doubt; inactive means no such curve, though single readings can be large; an effect the other way counts as inactive or inconclusive. Potency means the concentration at half of the fitted maximal effect.

SMILES	Giardia FBPA inh-1	AmpC no deterg	SARS PLpro yeast	NS1 inh	AmpC detergent	Giardia growth	Mammal cell tox	Giardia FBPA inh-2	Rabbit FBPA inh	GAPDH coupling
CCOc1ccc(OCC)c(NC(=O)c2cnc3c(-c4ccccc4)c(C)nn3c2C)c1	.	.	.	.	7%	.	.	.	.	.
COc1ccc2cc3cc(C(=O)NCCN4CCc5ccccc5C4)sc3nc2c1	16µM*	-2%	-2%	-3%	?	20%[10.4 µM]	-7%	-9%	4%	4%
Nc1c(/C=C2/C=CC(=O)C(O)=C2)c(=O)nc2sc(CC(=O)N3CCCC3)nn12	7.9µM*	-17%	1%	26%	2%	0%	6%	-18%	?	0%
OC(COC(c1ccc(F)cc1)c1ccc(F)cc1)CN1CCCC(C(F)(F)F)C1 (stereo not given)	14µM*	15%	0%	-8%	-2%	?	-3%	2%	4%	-5%
C=Cc1ccc(Cn2c(=O)n(-c3ccc(C)cc3)c(=O)c3c2c2cc(OC)ccc2n3C)cc1	.	.	.	.	18%	.	.	.	.	.
Cc1c(NC=C(C#N)C#N)c(=O)n(-c2ccccc2)n1C	-4%	-18%	1%	-4%	2%	.	.	.	.	.
C=CCOc1ccccc1CN1CCCCCC1	18µM*	-12%	-3%	8%	?	-10%	0%	-2%	8%	3%
O=C(CNCc1ccccn1)Nc1cc(C(F)(F)F)ccc1N1CCOCC1	16µM*	77%	0%	-6%	7%	?	1%	6%	6%	9%
CCCN1CCN(CC(=O)Nc2nncs2)CC1	4.5µM*	-12%	7%	0%	2%	9%	-8%	7%	9%	14%
COCCn1c(C)c(C)c2c(NCCc3ccccc3)ncnc21	28µM*	96%	0%	-7%	-4%	-28%	?	1%	1%	12%
CCOc1ccc(S(=O)(=O)N2CCC(C(=O)OC(C)C(=O)NC3CCCCC3C)CC2)cc1 (stereo not given)	.	169%	3%	.	3%	.	.	.	.	.
CCN(CC)C(=O)c1cnn(-c2ccc(F)cc2)c1-n1cccc1	.	.	.	.	16%	.	.	.	.	.
CC(C)(C)c1ccc(-c2noc(CCC(=O)NCc3ccco3)n2)cc1	-1%	19%	-5%	.	2%	.	.	.	.	.
COC(=O)Oc1nsnc1N1CCOCC1	14µM*	-26%	5%	-40%	-12%	-28%	10%	-13%	?	?
O=C(c1cc(COc2ccc(F)cc2Cl)on1)N1CCCCC1c1cccnc1 (stereo not given)	8%	64%	-10%	-16%	-5%	.	.	.	.	.
O=C(NC1CCCCCCC1)c1cc(COc2ccc3ncccc3c2)on1	-9%	25%	3%	-15%	-5%	.	.	.	.	.
NS(=O)(=O)c1ccc(NC(=S)NC(=O)c2cccs2)cc1	18µM*	-38%	0%	0%	-4%	?	7%	7%	5%	4%
N#C/C(=C\c1ccccc1[N+](=O)[O-])C(=O)NC1CCCCC1	-9%	-13%	-23%	.	9%	.	.	.	.	.
CCOc1cc(C(=S)N2CCCC2)ccc1OC	-13%	-10%	0%	-3%	-18%	.	.	.	.	.
CCN1CCN(CC(=O)Nc2nc3ccccc3s2)CC1	10µM*	-21%	0%	13%	?	-22%	-5%	2%	8%	3%
N[C@@H](CO)C(=O)NNCc1ccc(O)c(O)c1O	5µM*	.	.	.	.	10%[19.1 µM]	-2%[28.7 µM]	?	?	?
